Records with an inconclusive call do not appear. Activity calls are given as the source filed them. The calls were made as follows, unless noted: active = hit-call score of the fitted dose curve at least 0.9, where 1 is the maximum; inactive = score below 0.9.
How the values were obtained:
[1] = CCTE_Shafer_MEA_dev_interburst_interval_mean: CCTE's Neural Network Formation Assay for Mean Interburst Interval, Shafer Lab (AID 2284046);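 also: well-mean interburst interval of bursting electrodes as AUC over four recording days; curve fitted for decrease in interburst interval relative to DMSO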
Procedure, shortened: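 Recordings on days 5, 7, 9 and 12 give well-mean interburst interval across actively bursting electrodes, summarized as area under the curve. Cultures: rat cortical neurons, continuous exposure from day 0, compound renewed at feeds; decrease analyzed versus DMSO.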

[2] = CCTE_Shafer_MEA_dev_inter_network_spike_interval_mean: CCTE's Neural Network Formation Assay for Mean Inter-network Spike Interval, Shafer Lab (AID 2284047)
Procedure, shortened: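 Primary rat cortical neurons on 16-electrode MEA wells, exposed from plating day 0 through DIV 12, compound renewed at DIV 5 and 9 media changes. Mean interval between network-spike peaks recorded DIV 5, 7, 9, 12; collapsed as trapezoidal AUC, fitted downward versus DMSO.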

[3] = CCTE_Shafer_MEA_dev_network_spike_peak: CCTE's Neural Network Formation Assay for Mean Number of Electrodes in Network Spike, Shafer Lab (AID 2284049)
Procedure, shortened: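 Network-spike peak electrode count from recordings on days 5, 7, 9 and 12 was combined as trapezoidal area under the curve. Rat cortical cultures were treated continuously from plating, with compound renewed at each feed (DIV 5, 9); fits versus DMSO.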

[4] = CCTE_Shafer_MEA_dev_spike_duration_mean: CCTE's Neural Network Formation Assay for Mean Spike Duration, Shafer Lab (AID 2284051);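 also: mean network spike duration pooled as area under curve over DIV 5 to 12 recordings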
Procedure, shortened: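 Primary rat cortical neurons on 16-electrode MEA wells (PEI-coated, laminin in plating drop), exposed from plating through DIV 12 with compound renewed at DIV 5 and 9. Mean network-spike duration recorded DIV 5, 7, 9, 12; trapezoidal AUC across days, DMSO baseline.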

[5] = CCTE_Shafer_MEA_dev_network_spike_duration_std: CCTE's Neural Network Formation Assay for Standard Deviation of Network Spike Duration, Shafer Lab (AID 2284052);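 also: area under curve of spike duration SD across recording days 5 to 12; hits are decreases in network spike duration SD versus DMSO vehicle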
Procedure, shortened: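 Primary rat cortical neurons on PEI-coated 16-electrode MEA wells, exposed from plating day 0 through day 12 with compound renewed at DIV 5 and 9. Network spike duration SD recorded on days 5, 7, 9, 12, collapsed as trapezoidal AUC; loss-of-signal fit versus DMSO.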

[6] = CCTE_Shafer_MEA_dev_per_network_spike_spike_number_mean: CCTE's Neural Network Formation Assay for Mean Number of Spikes in a Network Spike, Shafer Lab (AID 2284053)
Procedure, shortened: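 Primary rat cortical neurons on 48-well, 16-electrode MEA plates were exposed from plating to DIV 12, with dosing renewed on DIV 5 and 9. Spikes per network spike (0.05 s peak window) were recorded on DIV 5, 7, 9 and 12 and collapsed as trapezoidal AUC versus DMSO.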

[7] = CCTE_Shafer_MEA_dev_per_network_spike_spike_percent: CCTE's Neural Network Formation Assay for Percent of Spikes in a Network Spike, Shafer Lab (AID 2284054)
Procedure, shortened: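 Rat primary cortical neurons were grown on 48-well MEA plates (16 electrodes/well), exposed from plating day 0 through day 12, with treatment renewed on DIV 5 and 9. Percent of spikes within 0.05 s network-spike peaks was measured, summarised as AUC across days 5, 7, 9, 12.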

[8] = CCTE_Shafer_MEA_dev_LDH: CCTE's Lactate Dehydrogenase Assay for Cytotoxicity in the Neural Network Formation Assay, Shafer Lab (AID 2284068; active = hit-call score of the fitted dose curve at least 0.9, where 1 is the maximum;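 also: exposure for twelve days from plating with re-dosing on DIV 5 and 9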)
Procedure, shortened: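 Primary rat cortical neurons were plated on PEI/laminin MEA plates and exposed from day 0 for twelve days, with compound renewed at DIV 5 and 9. Cytotoxicity was determined by spectrophotometric LDH assay relative to DMSO.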

[9] = CCTE_Shafer_MEA_dev_AB: CCTE's Alamar Blue Assay for Cytotoxicity in the Neural Network Formation Assay, Shafer Lab (AID 2284083; active = hit-call score of the fitted dose curve at least 0.9, where 1 is the maximum;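 also: twelve days of exposure from plating with re-dosing on DIV 5 and 9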)
Procedure, shortened: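 Primary rat cortical neurons on PEI-coated 48-well MEA plates, 1.5 x 10^5 cells/well in laminin drop; compound exposure from day 0 of plating for twelve days, renewed at medium changes on DIV 5 and 9. Viability read as resazurin reduction by fluorescence, relative to DMSO.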

[10] = CCTE_Shafer_MEA_dev_mutual_information_norm: CCTE's Neural Network Formation Assay for Mutual Information Normalization, Shafer Lab (AID 2284091)
Procedure, shortened: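 Primary rat cortical neurons on PEI-coated 48-well MEA plates, 1.5 x 10^5 cells/well, exposed from day 0 through day 12 with re-dosing at DIV 5 and 9. Mutual information between electrodes recorded days 5, 7, 9, 12; trapezoidal AUC, loss-of-signal fit versus DMSO.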

[11] = CCTE_Shafer_MEA_dev_correlation_coefficient_mean: CCTE's Neural Network Formation Assay for Mean Correlation Coefficient, Shafer Lab (AID 2284093)
Procedure, shortened: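 Spontaneous activity recorded on days 5, 7, 9 and 12 post-plating; pairwise spike correlations are averaged across active electrodes and collapsed to an area-under-curve. Rat cortical cultures are dosed from plating through 12 days, with compound renewed at media changes.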

[12] = CCTE_Mundy_HCI_Cortical_Synap_Neur_Matur_NeuriteSpotCountPerNeuriteLength: CCTE's Synaptogenesis and Neurite Maturation Assay in rat cortical cells for Neurite Spot Count per Neurite Length, Mundy Lab (AID 2284210)
Procedure, shortened: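 Rat primary cortical cultures, AraC added at DIV 5 to suppress glia; chemical exposure from DIV 7 to DIV 12. Fixed cells stained for MAP2 and synaptophysin plus Hoechst; synaptophysin puncta per neurite length quantified by high-content imaging, relative to DMSO.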

[13] = CCTE_Mundy_HCI_Cortical_NOG_NeuriteLength: CCTE's Neurite Outgrowth Assay in rat cortical cells for Neurite Length, Mundy Lab (AID 2284213)
Procedure, shortened: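 Neurite length was read by high-content imaging of βIII-tubulin-labelled neurites in rat primary cortical cultures. Activity was fitted relative to DMSO.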

[14] = CCTE_Mundy_HCI_Cortical_Synap_Neur_Matur_NeuriteLength: CCTE's Synaptogenesis and Neurite Maturation Assay in rat cortical cells for Neurite Length, Mundy Lab (AID 2284214)
Procedure, shortened: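 Rat primary cortical cells were plated, treated with AraC at DIV 5 to arrest glial growth, then chemical-dosed with media change at DIV 7 through DIV 12. Fixed cells stained for MAP2, synaptophysin and Hoechst; neurite length quantified by high-content imaging.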

[15] = CCTE_Mundy_HCI_Cortical_Synap_Neur_Matur_NeuriteSpotCountPerNeuron: CCTE's Synaptogenesis and Neurite Maturation Assay in rat cortical cells for Neurite Spot Count per Neuron Count, Mundy Lab (AID 2284215)
Procedure, shortened: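 Rat primary cortical cultures given AraC at DIV 5, dosed from DIV 7 to DIV 12 with media change. Fixed, stained for MAP2, synaptophysin and Hoechst; neurite-associated synaptophysin puncta per neuron quantified by high-content imaging versus DMSO.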

[16] = CCTE_Mundy_HCI_Cortical_Synap_Neur_Matur_SynapseCount: CCTE's Synaptogenesis and Neurite Maturation Assay in rat cortical cells for Synapse Count, Mundy Lab (AID 2284218)
Procedure, shortened: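 Rat primary cortical cells in 96-well plates received AraC at DIV 5 and were dosed with chemicals at DIV 7 with media change, through DIV 12 (288.33 h). Synapses per neuron counted by high-content imaging of MAP2/synaptophysin/Hoechst staining, versus DMSO baseline.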

[17] = CCTE_Mundy_HCI_hN2_NOG_NeuriteCount: CCTE's Neurite Outgrowth Assay in human hN2 cells for Neurite Count, Mundy Lab (AID 2284219; active = hit-call score of the fitted dose curve at least 0.9, where 1 is the maximum)
Procedure, shortened: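 In this morphology assay, hNP1-derived neurons received test chemical 2 h post-plating and were fixed two days later in warm paraformaldehyde/sucrose containing Hoechst 33342. Neurites, labelled by rabbit anti-βIII-tubulin (1:800) and Alexa Fluor-488 (1:500), were counted automatically.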

[18] = CCTE_Mundy_HCI_hN2_NOG_NeuriteLength: CCTE's Neurite Outgrowth Assay in human hN2 cells for Neurite Length, Mundy Lab (AID 2284220; active = hit-call score of the fitted dose curve at least 0.9, where 1 is the maximum)
Procedure, shortened: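 Read-out is neurite length from high-content imaging of βIII-tubulin/Alexa Fluor-488-labelled neurons, referenced to DMSO controls.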

[19] = CCTE_Mundy_HCI_Cortical_Synap_Neur_Matur_CellBodySpotCount: CCTE's Synaptogenesis and Neurite Maturation Assay in rat cortical cells for Cell Body Spot Count, Mundy Lab (AID 2284223)
Procedure, shortened: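 Primary rat cortical cultures, AraC added at DIV 5; dosed DIV 7 through DIV 12 […]. Fixed, stained for MAP2 and synaptophysin with Hoechst; cell body-associated synaptophysin puncta per neuron counted by high-content imaging, loss vs DMSO.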

[20] = CCTE_Mundy_HCI_hNP1_Pro_ResponderAvgInten: CCTE's Proliferation Assay in human neuroprogenitor cells, Mundy Lab (AID 2284224; active = hit-call score of the fitted dose curve at least 0.9, where 1 is the maximum;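 also: human neural progenitor cells hNP1 derived from WA09 embryonic stem cells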)
Procedure, shortened: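 Proliferation read as average intensity of BrdU-positive cells, imaged at 26.25 h post-dosing: chemical exposure started after 40–44 h culture, BrdU during final 4 h, paraformaldehyde fixation. Positive-direction fit relative to DMSO.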

[21] = CCTE_Mundy_HCI_Cortical_NOG_NeuronCount: CCTE's Neurite Outgrowth Assay in rat cortical cells for Neuron Count, Mundy Lab (AID 2284236; active = hit-call score of the fitted dose curve at least 0.9, where 1 is the maximum;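 also: neurons counted by imaging betaIII-tubulin and Hoechst stained cortical cells; cells exposed to compound for about 48 hours before fixation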)
Procedure, shortened: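 Read-out: neuron number by high-content imaging of betaIII-tubulin (Alexa Fluor-488) and Hoechst-labelled rat primary cortical cells.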

[22] = CCTE_Mundy_HCI_hNP1_Casp3_7: CCTE's Caspase-Glo 3/7 Assay in human neuroprogenitor cells for Apoptosis, Mundy Lab (AID 2284240)
Procedure, shortened: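 Luminescent caspase-3/7 readout, 26.5 h post-dose, in human neural progenitor cells from WA09 embryonic stem cells. Cells grew 40–44 h at 37 °C, 5% CO2 before chemical addition. Activity analysed as signal increase over DMSO baseline.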

Measured: outcome

O=C(O)CNCP(=O)(O)O
inactive: all assays above
